What all share (conditions): mRNA level, 48 h; actives raise or lower the signal
Read-out in test [1]: Glutathione S-transferase M3 (GSTM3), GSTM3 (gene 2947)
The test is described as follows: LTEA_HepaRG_GSTM3: Life Technologies and Expression Analysis (LTEA) Assay for Glutathione S-transferase M3 (GSTM3) using HepaRG (AID 2283501). An outline of the steps:
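HepaRG, plated 48 h, then serum-free induction medium; test chemical 48 h, duplicate; 100 uM top, half-log x8, 0.5% DMSO. Read-out: GSTM3 mRNA (TaqMan qRT-PCR, Fluidigm array). Bidirectional fit vs DMSO.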

Read-out in test [2]: Heat shock 70 kDa protein 1 (HSPA1A), gene 3303
Kind of test: LTEA_HepaRG_HSPA1A: Life Technologies and Expression Analysis (LTEA) Assay for Heat shock 70 kDa protein 1 (HSPA1A) using HepaRG (AID 2283502). An outline of the steps: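 Readout is HSPA1A transcript level by microfluidic qRT-PCR, normalized to three housekeeping genes and analysed for gain or loss of signal relative to 0.5% DMSO. Human HepaRG cultures received test chemicals for 48 h at up to 100 uM.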

Read-out in test [3]: Hypoxia-inducible factor 1-alpha (Homo sapiens) (UniProt Q16665)
The test is described as follows: LTEA_HepaRG_HIF1A: Life Technologies and Expression Analysis (LTEA) Assay for Hypoxia-inducible factor 1 (HIF1A) Trancription factor using HepaRG (AID 2283503). Put shortly:
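Differentiated HepaRG cells in serum-free induction medium exposed 48 h, in duplicate, to 8-point half-log series from 100 uM in 0.5% DMSO. HIF1A mRNA measured by TaqMan qRT-PCR, normalized to ACTB/GAPDH/POLR2A, fitted bidirectionally versus DMSO.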

Read-out in test [4]: 3-Hydroxy-3-Methylglutaryl-CoA Synthase 2 (HMGCS2), HMGCS2 (gene 3158)
Kind of test: LTEA_HepaRG_HMGCS2: Life Technologies and Expression Analysis (LTEA) Assay for 3-Hydroxy-3-Methylglutaryl-CoA Synthase 2 (HMGCS2) using HepaRG (AID 2283504). Put shortly:
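HepaRG, plated 48 h then switched to serum-free induction media; cmpd 8-pt, max 100 uM, 1/2-log, 0.5% DMSO, n=2, 48 h. HMGCS2 mRNA by Fluidigm TaqMan qRT-PCR, ACTB/GAPDH/POLR2A norm; bidirectional fit vs DMSO.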

Read-out in another test: HGF (gene 3082)
The test is described as follows: LTEA_HepaRG_HGF: Life Technologies and Expression Analysis (LTEA) Assay for Hepatocyte Growth Facto (HGF) using HepaRG (AID 2283505). Put shortly:
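Read-out is HGF transcript level by qRT-PCR, normalized to three housekeeping genes, fitted bidirectionally against 0.5% DMSO vehicle. Human HepaRG cells received test chemicals for 48 h at up to 100 uM.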

Read-out in test [5]: Insulin Like Growth Factor 1 (IGF1), IGF1 (gene 3479)
Kind of test: LTEA_HepaRG_IGF1: Life Technologies and Expression Analysis (LTEA) Assay for Insulin Like Growth Factor 1 (IGF1) using HepaRG (AID 2283506). An outline of the steps:
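HepaRG, plated 48 h, then switched to serum-free induction media; test chemical 8-pt half-log from 100 uM (0.5% DMSO), duplicate, 48 h. Lysis in RLT, TaqMan qRT-PCR, norm. ACTB/GAPDH/POLR2A. Bidirectional fit vs DMSO.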

Read-out in test [6]: Interleukin 6 (IL6), IL6 (gene 3569)
The test is described as follows: LTEA_HepaRG_IL6: Life Technologies and Expression Analysis (LTEA) Assay for Interleukin 6 (IL6) using HepaRG (AID 2283509). Put shortly: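 Differentiated human HepaRG cells, plated 48 h then switched to serum-free induction medium, were exposed in duplicate for 48 h to eight half-log concentrations up to 100 uM in 0.5% DMSO. IL6 mRNA measured by qRT-PCR, normalized to ACTB/GAPDH/POLR2A.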

Read-out in test [7]: Interleukin 6 Receptor (IL6R), IL6R (gene 3570)
The test is described as follows: LTEA_HepaRG_IL6R: Life Technologies and Expression Analysis (LTEA) Assay for Interleukin 6 Receptor (IL6R) using HepaRG (AID 2283510). An outline of the steps:
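Readout is IL6R transcript level by TaqMan qRT-PCR, normalized to three housekeeping genes and fitted bidirectionally against 0.5% DMSO controls. Human HepaRG cells received chemicals for 48 h in serum-free induction medium, highest concentration 100 uM.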

Read-out in test [8]: Potassium channel subfamily K member 1 (KCNK1), KCNK1 (gene 3775)
Kind of test: LTEA_HepaRG_KCNK1: Life Technologies and Expression Analysis (LTEA) Assay for Potassium channel subfamily K member 1 (KCNK1) using HepaRG (AID 2283511). An outline of the steps: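 Differentiated human HepaRG cells in serum-free induction medium were exposed in duplicate for 48 h to 8 half-log concentrations up to 100 uM in 0.5% DMSO. KCNK1 mRNA was measured by TaqMan qRT-PCR, normalized to ACTB, GAPDH and POLR2A, and fitted bidirectionally versus DMSO.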

Read-out in test [9]: Keratin 19 (KRT19), KRT19 (gene 3880)
The test is described as follows: LTEA_HepaRG_KRT19: Life Technologies and Expression Analysis (LTEA) Assay for Keratin 19 (KRT19) using HepaRG (AID 2283512). An outline of the steps: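 KRT19 transcript levels, measured by Fluidigm qRT-PCR against three housekeeping genes, are fitted for gain or loss of signal relative to DMSO. Human HepaRG cells receive test chemicals (top 100 uM, half-log steps, 0.5% DMSO) for 48 hours.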

Read-out in test [10]: JUN Transcription Factor, JUN (gene 3725)
The test is described as follows: LTEA_HepaRG_JUN: Life Technologies and Expression Analysis (LTEA) Assay for JUN Transcription Factor using HepaRG (AID 2283513). An outline of the steps:
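Cells plated 48 h, medium switched to serum-free induction medium, then dosed 48 h (100 uM top, half-log dilutions, 0.5% DMSO). RNA isolated; JUN measured by qRT-PCR against three housekeeping genes; gain or loss fitted relative to DMSO.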

Read-out in test [11]: Lipase C (LIPC), LIPC (gene 3990)
Kind of test: LTEA_HepaRG_LIPC: Life Technologies and Expression Analysis (LTEA) Assay for Lipase C (LIPC) using HepaRG (AID 2283514). An outline of the steps:
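Differentiated human HepaRG cells in serum-free induction medium were exposed in duplicate for 48 h to eight concentrations (top 100 uM, half-log steps, 0.5% DMSO). LIPC mRNA was quantified by TaqMan qRT-PCR, normalized to ACTB, GAPDH and POLR2A, with bidirectional fitting versus DMSO.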

Read-out in test [12]: Lipoprotein lipase (LPL), LPL (gene 4023)
Kind of test: LTEA_HepaRG_LPL: Life Technologies and Expression Analysis (LTEA) Assay for Lipoprotein lipase (LPL) using HepaRG (AID 2283515). An outline of the steps: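 Differentiated human HepaRG cells in serum-free induction medium were exposed in duplicate for 48 h to eight half-log concentrations (top 100 uM) in 0.5% DMSO. LPL mRNA was quantified by TaqMan qRT-PCR, normalized to ACTB, GAPDH and POLR2A.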

Read-out in test [13]: MicroRNA 122 (MIR122), gene 406906
Kind of test: LTEA_HepaRG_MIR122: Life Technologies and Expression Analysis (LTEA) Assay for MicroRNA 122 (MIR122) using HepaRG (AID 2283516). Note: the transcript read is the microRNA miR-122. Put shortly: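 HepaRG plated 48 h, switched to serum-free induction medium, then treated in duplicate for 48 h (100 uM top, half-log steps, 0.5% DMSO vehicle). RNA isolated, qRT-PCR performed, concentration-response fitted both directions relative to DMSO.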

Read-out in test [14]: matrix metalloproteinase-10 (MMP10), MMP10 (gene 4319)
The test is described as follows: LTEA_HepaRG_MMP10: Life Technologies and Expression Analysis (LTEA) Assay for matrix metalloproteinase-10 (MMP10) using HepaRG (AID 2283517). Put shortly:
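HepaRG, collagen I, ~100,000 cells/well; serum-free induction medium; 48 h exposure, duplicate, 8-pt half-log to 100 uM, 0.5% DMSO. Readout: TaqMan qRT-PCR, normalized to ACTB/GAPDH/POLR2A; bidirectional fit vs DMSO.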

Read-out in another test: MYC, MYC (gene 4609)
The test is described as follows: LTEA_HepaRG_MYC: Life Technologies and Expression Analysis (LTEA) Assay for MYC using HepaRG (AID 2283518). Put shortly:
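HepaRG, ~100,000 cells/well, collagen I; 48 h plating; serum-free induction medium; 48 h dosing, duplicate, 100 uM top, half-log, 0.5% DMSO; total RNA → qRT-PCR MYC; gain/loss fit vs DMSO.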

Read-out in test [15]: matrix metalloproteinase-3 (MMP3), MMP3 (gene 4314)
Kind of test: LTEA_HepaRG_MMP3: Life Technologies and Expression Analysis (LTEA) Assay for matrix metalloproteinase-3 (MMP3) using HepaRG (AID 2283519). Put shortly:
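Differentiated human HepaRG cells, plated 48 h on collagen I, were exposed in duplicate for 48 h in serum-free induction medium to eight half-log concentrations up to 100 uM in 0.5% DMSO. MMP3 mRNA was quantified by TaqMan qRT-PCR, normalised to ACTB, GAPDH and POLR2A.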

Read-out in test [16]: Paternally Expressed 10 (PEG10), PEG10 (gene 23089)
Kind of test: LTEA_HepaRG_PEG10: Life Technologies and Expression Analysis (LTEA) Assay for Paternally Expressed 10 (PEG10) using HepaRG (AID 2283520). An outline of the steps: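 HepaRG, 48 h post-plating → serum-free induction medium → 48 h chemical exposure (duplicate, 8-pt, max 100 uM, half-log, 0.5% DMSO) → lysis in RLT → TaqMan qRT-PCR for PEG10, ACTB/GAPDH/POLR2A normalisation.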

Read-out in test [17]: Intercellular Adhesion Molecule 1 (ICAM1), ICAM1 (gene 3383)
Kind of test: LTEA_HepaRG_ICAM1: Life Technologies and Expression Analysis (LTEA) Assay for Intercellular Adhesion Molecule 1 (ICAM1) using HepaRG (AID 2283507). Put shortly:
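Readout is qRT-PCR mRNA level, normalized to three housekeeping genes and fitted bidirectionally against 0.5% DMSO vehicle. Human HepaRG cultures received compound for 48 h, top concentration 100 uM with half-log dilutions.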

Read-out in test [18]: Insulin-like growth factor-binding protein 1 (IGFBP1), IGFBP1 (gene 3484)
Kind of test: LTEA_HepaRG_IGFBP1: Life Technologies and Expression Analysis (LTEA) Assay for Insulin-like growth factor-binding protein 1 (IGFBP1) using HepaRG (AID 2283508). Put shortly: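 Thawed HepaRG cells are plated for 48 h, switched to serum-free induction medium, then dosed in duplicate for another 48 h (100 uM top, half-log steps). Lysates in RLT go to qRT-PCR, and gain or loss of signal is fitted relative to vehicle.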

Structures are written as SMILES. Calls of active or inactive are those of the source. Rule for the calls: active = hit-call score of the fitted dose curve at least 0.9, where 1 is the maximum; inactive = score below 0.9.

Chain of Hypoxia-inducible factor 1-alpha (Homo sapiens) (Q16665 whole entry, looked up): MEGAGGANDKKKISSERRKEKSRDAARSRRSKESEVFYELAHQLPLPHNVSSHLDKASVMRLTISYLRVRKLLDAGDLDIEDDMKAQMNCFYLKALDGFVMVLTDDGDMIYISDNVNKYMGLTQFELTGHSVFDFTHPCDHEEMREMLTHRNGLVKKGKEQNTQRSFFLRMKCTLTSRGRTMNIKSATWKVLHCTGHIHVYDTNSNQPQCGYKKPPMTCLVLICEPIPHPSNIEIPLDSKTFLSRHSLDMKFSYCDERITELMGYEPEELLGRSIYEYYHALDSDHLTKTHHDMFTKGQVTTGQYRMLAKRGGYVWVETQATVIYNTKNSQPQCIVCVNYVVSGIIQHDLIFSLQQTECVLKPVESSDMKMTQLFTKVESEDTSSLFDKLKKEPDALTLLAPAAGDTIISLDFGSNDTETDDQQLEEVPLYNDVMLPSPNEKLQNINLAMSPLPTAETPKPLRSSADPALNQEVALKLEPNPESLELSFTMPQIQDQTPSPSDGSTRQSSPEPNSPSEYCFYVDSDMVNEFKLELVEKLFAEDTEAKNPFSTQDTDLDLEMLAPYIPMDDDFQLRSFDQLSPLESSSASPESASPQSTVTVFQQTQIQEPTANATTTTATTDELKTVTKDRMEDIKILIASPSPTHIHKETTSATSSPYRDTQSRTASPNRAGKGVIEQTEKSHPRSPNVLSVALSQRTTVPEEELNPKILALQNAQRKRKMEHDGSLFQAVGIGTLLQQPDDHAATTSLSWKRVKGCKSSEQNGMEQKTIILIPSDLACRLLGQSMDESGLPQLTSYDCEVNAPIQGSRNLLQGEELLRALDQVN

For `CC(C)N(Cc1ccccc1)C(=O)C(C)(C)C`, the molecule was called inactive (in [1]; in [2]; in [3]; in test [4]; with HGF (gene 3082); in test [6]). Also, the molecule was classed as inactive in [7], in [8], in [9], in test [10], in test [11] and in test [12]. The outcome is “inactive” in test [13]; “inactive” in [14]; “inactive” with MYC, MYC (gene 4609); “inactive” in test [15]. The AC50 in test [5] was 25.6 µM (active); in test [16], 28.8 µM (active).

For the molecule `c1ccc(N=Nc2ccccc2)cc1`, the molecule was classed as inactive (in [1]; in test [2]; in [3]; in test [4]; with HGF (gene 3082); in test [17]). Besides, the call in test [18], in test [7], in test [8], in test [9], in test [10] and in test [11] was inactive. Moreover, the outcome is “inactive” in test [12]; “inactive” in [13]; “inactive” in test [14]; “inactive” with MYC, MYC (gene 4609); “inactive” in test [16].

Consider `Cc1ccc(N)cc1`, for which the call (in test [1]; in test [2]; in test [3]; in [4]; in the test with HGF (gene 3082); in test [5]) was inactive. The molecule was classed as inactive in test [18], in [8], in test [9], in [10], in test [11] and in [12]. The outcome in test [13] is “inactive”; in test [14], “inactive”; with MYC, MYC (gene 4609), “inactive”; in test [15], “inactive”; in test [16], “inactive”.

`O=[N+]([O-])c1ccc(Oc2ccc(Cl)cc2Cl)cc1`: the call (in [1]; in [2]; in test [3]; in test [4]; with HGF (gene 3082); in test [8]) was inactive. Moreover, the outcome in [10], in test [11], in test [12], in test [13] and in test [14] was inactive. Further, the concentration at half-maximal activity (AC50) is 50 µM (active) in [5]; 50 µM (active) in test [18]; 41.1 µM (active) in [9]; 32.8 µM (active) with MYC, MYC (gene 4609); 50 µM (active) in test [16].

A word on the AC50: it is the midpoint of the concentration-response curve, whichever way the signal moves.

These data come from PubChem BioAssay (EPA / NIEHS).
